Columns and labels:
Experiment in all cases: PBM binding z-score (relative to random genomic background probes); higher = stronger binding; sequences stand for … in GC…GCGATTGACAGCGTAGAATGAAGG
[1] = tested on: RARb homodimer (NR concentration 270 nM)
How it was run: (§1)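 Random background probes are the reference for binding z-scores. These scores derive from regression-normalized fluorescence on custom Agilent 4×180K protein-binding microarrays incubated 1 h with ligand-free nuclear receptor dimers. Binding was detected with antibodies against each partner (one per run).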

[2] = tested on: RARg:RXRa (NR concentration 270 nM, RXRa partner concentration 90 nM)
How it was run: as §1

[3] = tested on: RARg homodimer (NR concentration 270 nM)
How it was run: as §1

[4] = tested on: RXRa DBDmut IVT, anti-RXR (DBD mutation: RXRa K156A/R161A, NR concentration 90 nM)
How it was run: as §1

[5] = tested on: RXRa homodimer (NR concentration 180 nM)
How it was run: as §1

[6] = tested on: THRa:RXRa (NR concentration 90 nM, RXRa partner concentration 90 nM)
How it was run: as §1

[7] = tested on: THRa homodimer (NR concentration 90 nM)
How it was run: as §1

[8] = tested on: VDR:RXRa (NR concentration 270 nM, RXRa partner concentration 90 nM)
How it was run: as §1

[9] = tested on: VDR homodimer (NR concentration 270 nM)
How it was run: as §1

| Sequence | PBM binding z-score [1] | PBM binding z-score [2] | PBM binding z-score [3] | PBM binding z-score [4] | PBM binding z-score [5] | PBM binding z-score [6] | PBM binding z-score [7] | PBM binding z-score [8] | PBM binding z-score [9] |
| --- | --- | --- | --- | --- | --- | --- | --- | --- | --- |
| CCAGACAGTTGAGAAGGTAACTCAGCCTCGATTA | 0.381 | 0.25 | 0.293 | 0.456 | 0.203 | 0.25 | 0.485 | 0.251 | 0.252 |
| CCGAGTGGGGCAAAGGTTACCATACTCAGTACGA | 2.45 | 3.55 | 1.75 | 0.25 | 3.67 | 1.86 | -0.359 | 1.49 | 0.16 |
| TCACATAGGTAAATGCTAGGTGAAAGTCCGATCT | 0.255 | 0.301 | 0.189 | 1.17 | 0.654 | 1.31 | 0.359 | 0.334 | -0.199 |
| TCTAGCAGGCCAGATGGTCACTCAAGAGGTACGG | 0.18 | 0.0724 | 0.0188 | -0.141 | -0.0633 | -0.597 | -0.77 | -0.443 | -1.21 |
| ATACCAAGGTGACCGTGAGGTCGTTGATACTAAC | 2.9 | 3.36 | 1.96 | 0.82 | 2.27 | 3.74 | 3.08 | 4.04 | 2.81 |
| CGTCCAAGGTCCAAGGTCAGTGAAGAGATGACGG | 3.34 | 2.9 | 3.28 | 1.38 | 2.23 | 2.99 | 1.89 | 1.6 | 1.73 |
| ACAGACAGGTGAGTGAAGGTAACTCACCTGGACG | 0.335 | 0.343 | 0.628 | -0.647 | 0.429 | 1.83 | -0.0711 | -0.173 | -0.74 |
| TGAATGAGATTATAAGATCAGGGAACGTTGCAAA | -1.01 | -0.048 | 0.172 | -1.08 | -0.35 | -0.424 | -1.28 | -0.491 | -0.262 |
| CATACAGGGTCAGCTAGGCCACAGTAGGGACGGC | 3.58 | 4.56 | 4.98 | 1.69 | 4.55 | 3.28 | 1.02 | 4.79 | 1.89 |
| TCTTGTAGATCAGCAGGTTCAGAAAGCTGGCCAA | -0.402 | -0.138 | -0.569 | 0.668 | 0.303 | 0.00022 | -0.821 | 3.4 | 1.58 |
| CAAACTACGTCAAAGGTCAAAGTCGAGCCAACCA | 4.68 | 6.1 | 5.88 | 1.66 | 7.92 | 3.5 | 0.927 | 5.02 | 2.36 |
| CCGACTGGGGCAAGGTTACCACAACGCACAGCCA | 1.53 | 1.13 | 1.45 | -0.491 | 1.12 | 1.31 | 0.612 | 0.188 | -0.211 |
| TAATATAGGTAAAAGGTGAAAGTCGGTGTGGTAA | 2.01 | 2.15 | 1.32 | 0.341 | 2.95 | 1.87 | 0.816 | 1.59 | 0.638 |
| AGAACGTGGGCAATGAGTTGATAGCACGGGTGGC | -0.41 | -0.369 | -0.147 | -0.174 | 0.0338 | -0.628 | -0.889 | 0.69 | 0.376 |
| CCTGCTAGGTCATCGTCAGCTAATCTACAGTATG | 3.08 | 4.09 | 5.07 | 2.37 | 3.06 | 2.92 | 1.19 | 1.87 | 0.596 |
| AGAATGAGTTTACCAAAGATCAGGGAAACGCTTG | -0.757 | -0.0513 | 0.236 | 3 | 0.272 | -0.103 | -0.687 | 1.05 | 1.78 |
| ACTTACGGGTCAACGAGGGTATAGCACGCGTATA | 3.24 | 5.55 | 4.88 | 2.4 | 5.63 | 3.42 | -0.0304 | 7.1 | 2.67 |
| AGAATGAGGTTATTTAGATCAGGGAATTGCGGTC | 0.824 | 1.13 | 0.824 | 2.53 | 1.9 | 2.17 | 1.06 | 1.88 | 1.48 |
| GCGACTGGGCCATCAGCAGGTTACCATAACTTAA | 0.461 | -0.0254 | 0.0324 | -0.654 | -0.151 | 0.132 | -0.441 | -0.599 | -0.661 |
| CCTACAGGGTCAGCTAGGCCAGAGTAGGGACGGC | 3.06 | 4.32 | 4.38 | 1.01 | 4.59 | 3.02 | 0.663 | 3.53 | 0.899 |
| ACTAGGAGGCCAAGTTTGGGTCACTCAAACAAAG | 2.66 | 3.46 | 2.56 | 0.0297 | 1.08 | 2.74 | 1 | 1.08 | 0.935 |
| ATCTCTAGGTAACCAAGTTCAGGGAATGCCGAAC | 1.55 | 0.828 | 0.852 | 0.481 | 0.745 | 1.69 | 0.87 | 3.85 | 2.84 |
| CGTCCACGGTCAGCAGGTCAGTGAAAGCGACGTG | 3.48 | 2.99 | 3.3 | 0.0347 | 0.719 | 1.22 | -0.0318 | 0.107 | -0.234 |
| GCGACTGGGGCAAAGCAGATTACCATAAGGTTGG | -0.011 | 0.122 | 0.273 | -0.0663 | 0.0208 | -0.00555 | -0.248 | -0.591 | -0.153 |
| ATCGAAAGGTCGAGCTGAGTATAGAGAAAGGGAA | 1.8 | 4.17 | 3.96 | 0.849 | 4.35 | 1.96 | -0.857 | 2.53 | 0.148 |
| CCTCGGAGGACAACAGGAGGTCAGCGCTGCCAGA | 3.96 | 4.12 | 4.04 | 0.326 | 2.28 | 3.14 | 1.31 | 2.39 | 1.13 |
